What was measured:
Assay in all cases: log2 ratio of Biotin-Ahx-Ub-VS probe labelling (fragment/DMSO); higher = less target engagement (more negative = stronger competition), active = hit call of the paper (q ≤ 0.05, log2 ratio ≤ -1)
Details in all cases: compound concentration: 200 uM; treatment time: 3 h
OTUD6B = biological target: T1, OTUD6B (UniProt Q8N6M0)
T1 sequence (whole entry): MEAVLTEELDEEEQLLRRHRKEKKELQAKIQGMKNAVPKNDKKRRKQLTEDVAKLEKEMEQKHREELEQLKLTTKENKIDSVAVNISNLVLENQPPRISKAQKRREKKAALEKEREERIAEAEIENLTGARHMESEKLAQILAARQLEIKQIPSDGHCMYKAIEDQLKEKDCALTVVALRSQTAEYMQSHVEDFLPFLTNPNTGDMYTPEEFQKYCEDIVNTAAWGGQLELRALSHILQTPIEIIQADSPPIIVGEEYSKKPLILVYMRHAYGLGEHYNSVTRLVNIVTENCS
Method in brief: (§1)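 Labelling with Biotin-Ahx-Ub-VS (0.5 µM final, 1 h) followed a 3 h triplicate treatment of HEK293T lysate (495 µg per sample, Tris/CHAPS/IGEPAL buffer with protease inhibitors) with fragment at 200 µM or vehicle. Labelled DUBs were NeutrAvidin-enriched, digested with LysC and trypsin, and run by diaPASEF LC-MS/MS. The values, average log2 fragment/vehicle ratios by unpaired t-test, come from global-median-normalised Spectronaut label-free quantities. Proteins with ≥2 unique peptides were used.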

OTUD7B = biological target: T2, OTUD7B (UniProt Q6GQQ9)
T2 sequence (whole entry): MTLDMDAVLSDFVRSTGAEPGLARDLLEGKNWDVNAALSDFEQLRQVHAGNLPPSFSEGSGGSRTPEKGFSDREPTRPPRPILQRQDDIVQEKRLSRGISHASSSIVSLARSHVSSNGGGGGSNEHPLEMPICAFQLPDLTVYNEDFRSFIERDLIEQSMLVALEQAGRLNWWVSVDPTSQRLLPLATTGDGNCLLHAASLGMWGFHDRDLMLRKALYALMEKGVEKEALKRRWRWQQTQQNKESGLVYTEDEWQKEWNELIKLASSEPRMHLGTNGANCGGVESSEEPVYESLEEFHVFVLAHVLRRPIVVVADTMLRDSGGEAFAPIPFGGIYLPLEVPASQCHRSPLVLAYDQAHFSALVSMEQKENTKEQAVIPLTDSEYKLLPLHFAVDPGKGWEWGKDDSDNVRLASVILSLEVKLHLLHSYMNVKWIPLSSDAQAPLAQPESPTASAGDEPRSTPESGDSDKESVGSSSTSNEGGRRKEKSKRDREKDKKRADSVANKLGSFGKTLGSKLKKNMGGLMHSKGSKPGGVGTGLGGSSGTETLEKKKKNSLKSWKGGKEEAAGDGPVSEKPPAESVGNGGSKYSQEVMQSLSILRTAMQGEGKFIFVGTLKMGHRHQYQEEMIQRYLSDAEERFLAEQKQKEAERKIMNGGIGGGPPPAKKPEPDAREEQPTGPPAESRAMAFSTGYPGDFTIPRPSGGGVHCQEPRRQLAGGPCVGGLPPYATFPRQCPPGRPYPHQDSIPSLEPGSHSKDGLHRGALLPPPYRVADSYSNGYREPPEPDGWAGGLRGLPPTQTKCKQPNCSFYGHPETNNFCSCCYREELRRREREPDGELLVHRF
Method in brief: as §1

PRPF8 = PRPF8 (UniProt Q6P2Q9)
Method in brief: as §1

PSMD7 = biological target: T3, PSMD7 (UniProt P51665)
T3 sequence (whole entry): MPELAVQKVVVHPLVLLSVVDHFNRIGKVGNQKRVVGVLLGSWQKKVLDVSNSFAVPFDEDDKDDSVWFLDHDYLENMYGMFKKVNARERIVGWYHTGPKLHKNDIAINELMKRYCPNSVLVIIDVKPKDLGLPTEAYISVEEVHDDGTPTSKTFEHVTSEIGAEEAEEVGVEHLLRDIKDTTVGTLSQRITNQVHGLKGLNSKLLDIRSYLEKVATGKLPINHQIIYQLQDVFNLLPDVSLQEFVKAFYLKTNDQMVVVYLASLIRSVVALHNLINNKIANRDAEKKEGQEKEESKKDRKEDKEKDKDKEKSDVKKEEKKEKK
Method in brief: as §1

UCHL1 = UCHL1 (UniProt P09936)
Method in brief: as §1

UCHL3 = biological target: T4, UCHL3 (UniProt P15374)
T4 sequence (whole entry): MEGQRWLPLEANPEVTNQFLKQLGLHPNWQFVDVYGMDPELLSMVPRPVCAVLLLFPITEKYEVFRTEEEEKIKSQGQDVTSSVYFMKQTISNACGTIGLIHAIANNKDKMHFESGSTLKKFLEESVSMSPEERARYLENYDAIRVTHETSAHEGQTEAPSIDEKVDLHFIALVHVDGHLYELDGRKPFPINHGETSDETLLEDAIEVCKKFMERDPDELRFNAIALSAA
Method in brief: as §1

UCHL5 = biological target: T5, UCHL5 (UniProt Q9Y5K5)
T5 sequence (whole entry): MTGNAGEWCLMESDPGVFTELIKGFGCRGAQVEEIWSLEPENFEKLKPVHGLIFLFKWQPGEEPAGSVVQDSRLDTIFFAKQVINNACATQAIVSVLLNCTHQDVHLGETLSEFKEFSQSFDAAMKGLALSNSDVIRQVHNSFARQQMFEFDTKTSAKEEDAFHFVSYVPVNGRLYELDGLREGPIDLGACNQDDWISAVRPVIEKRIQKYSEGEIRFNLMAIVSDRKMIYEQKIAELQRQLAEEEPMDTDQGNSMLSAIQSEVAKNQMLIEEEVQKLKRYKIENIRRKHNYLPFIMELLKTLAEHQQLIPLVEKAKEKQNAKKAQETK
Method in brief: as §1

USP10 = USP10 (UniProt Q14694)
Method in brief: as §1

USP15 = biological target: T6, USP15 (UniProt Q9Y4E8)
T6 sequence (whole entry): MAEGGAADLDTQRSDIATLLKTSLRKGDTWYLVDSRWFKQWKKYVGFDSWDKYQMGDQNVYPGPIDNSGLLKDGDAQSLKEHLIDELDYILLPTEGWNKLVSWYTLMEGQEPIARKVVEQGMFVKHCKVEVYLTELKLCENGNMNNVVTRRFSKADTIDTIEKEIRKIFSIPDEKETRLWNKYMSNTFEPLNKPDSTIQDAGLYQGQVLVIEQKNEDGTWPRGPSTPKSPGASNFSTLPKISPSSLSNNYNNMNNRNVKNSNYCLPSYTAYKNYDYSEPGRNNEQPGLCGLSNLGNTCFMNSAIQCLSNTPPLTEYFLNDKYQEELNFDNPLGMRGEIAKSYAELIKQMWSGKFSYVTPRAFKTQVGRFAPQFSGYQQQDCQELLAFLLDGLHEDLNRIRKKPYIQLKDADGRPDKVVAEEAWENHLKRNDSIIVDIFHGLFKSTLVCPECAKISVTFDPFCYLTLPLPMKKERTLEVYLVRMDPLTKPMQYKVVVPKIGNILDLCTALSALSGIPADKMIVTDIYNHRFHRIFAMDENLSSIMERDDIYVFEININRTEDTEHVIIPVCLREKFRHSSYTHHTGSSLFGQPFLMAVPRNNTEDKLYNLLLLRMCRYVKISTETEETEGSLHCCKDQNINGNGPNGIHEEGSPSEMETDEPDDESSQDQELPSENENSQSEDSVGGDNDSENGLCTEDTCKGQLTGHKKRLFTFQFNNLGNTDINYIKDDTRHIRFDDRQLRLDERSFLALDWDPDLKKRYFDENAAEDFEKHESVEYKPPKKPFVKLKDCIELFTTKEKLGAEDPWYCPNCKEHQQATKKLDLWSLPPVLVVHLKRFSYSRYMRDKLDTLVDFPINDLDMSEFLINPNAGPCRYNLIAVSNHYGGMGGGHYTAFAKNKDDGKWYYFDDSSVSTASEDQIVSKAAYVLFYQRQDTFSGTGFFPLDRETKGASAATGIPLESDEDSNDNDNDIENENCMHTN
Method in brief: as §1

Measured: log2 ratio of Biotin-Ahx-Ub-VS probe labelling

USP10, sequence (Q14694 whole entry): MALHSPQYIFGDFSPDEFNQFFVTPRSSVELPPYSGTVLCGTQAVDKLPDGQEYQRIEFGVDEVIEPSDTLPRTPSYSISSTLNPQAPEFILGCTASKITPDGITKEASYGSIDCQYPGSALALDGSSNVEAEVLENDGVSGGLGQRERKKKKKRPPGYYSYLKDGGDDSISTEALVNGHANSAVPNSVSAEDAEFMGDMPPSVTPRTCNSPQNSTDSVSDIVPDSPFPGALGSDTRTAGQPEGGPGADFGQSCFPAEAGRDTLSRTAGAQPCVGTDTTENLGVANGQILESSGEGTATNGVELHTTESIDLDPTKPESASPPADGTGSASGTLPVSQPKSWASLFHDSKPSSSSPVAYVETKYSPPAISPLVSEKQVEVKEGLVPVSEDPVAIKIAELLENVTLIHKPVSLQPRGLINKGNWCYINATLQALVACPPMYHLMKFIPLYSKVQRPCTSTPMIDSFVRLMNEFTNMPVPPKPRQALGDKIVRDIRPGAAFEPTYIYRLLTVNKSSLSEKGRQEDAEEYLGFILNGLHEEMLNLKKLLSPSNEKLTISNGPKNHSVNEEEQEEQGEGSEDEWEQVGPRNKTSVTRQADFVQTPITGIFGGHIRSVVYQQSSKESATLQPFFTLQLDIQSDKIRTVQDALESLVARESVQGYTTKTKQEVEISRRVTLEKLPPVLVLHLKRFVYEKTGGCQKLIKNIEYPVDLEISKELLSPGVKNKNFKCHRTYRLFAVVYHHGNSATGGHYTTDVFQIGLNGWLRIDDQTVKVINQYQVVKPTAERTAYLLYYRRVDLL
UCHL1, sequence (P09936 whole entry, looked up): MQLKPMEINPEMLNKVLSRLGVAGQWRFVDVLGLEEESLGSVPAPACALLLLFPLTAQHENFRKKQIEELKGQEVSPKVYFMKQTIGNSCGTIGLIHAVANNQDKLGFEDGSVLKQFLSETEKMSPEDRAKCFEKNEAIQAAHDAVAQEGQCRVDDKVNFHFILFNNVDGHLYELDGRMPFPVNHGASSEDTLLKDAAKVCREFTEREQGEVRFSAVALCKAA

Cc1cc(CC(C)NC(=O)CCl)n[nH]1 (centres undefined)
inactive: OTUD6B -0.0562 | OTUD7B -0.54 | PRPF8 -0.109 | PSMD7 -0.276 | UCHL1 -0.533 | UCHL3 -0.222 | UCHL5 -0.292 | USP10 -0.0255 | USP15 -0.325

Source: the supplement of paper PMC11732987, “Enantioselective OTUD7B fragment discovery through chemoproteomics screening and high-throughput optimisation” (Communications Chemistry, 2025)
